The values below come from the supplement of paper PMC10037445.

Structures are written as SMILES. Whole data set: some 2,900 compounds, median “IRF Lucia reporter activity, fold change vs agonist alone” near 0.9, cut for the highest 2% near 2.8. Shown is part of a subset that was picked to be rich in the highest values.

In experiment [1] the test system is RAW-Dual. As to the kind of experiment: IRF Lucia reporter activity, fold change vs agonist alone; cytotoxicity flag (confluency mask): cytotoxic (confluency <70% of control); higher = enhanced IRF activity. An outline of the steps:
(§1)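 Reporter activity is given as fold change relative to agonist-alone wells. To measure it, 50 nL of library stock was pin-tooled onto RAW-Dual macrophages (50,000 cells/well, DMEM, 384-well plates), a PRR agonist followed 1 h later, and cells stayed at 37 °C, 5% CO2. Twenty hours on, supernatant was assayed for IRF (QuantiLuc luminescence) and NF-κB (QuantiBlue, 620 nm absorbance), and wells under 70% of agonist-control IncuCyte confluency in both mask sets were marked cytotoxic.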

For experiment [2], the system named is RAW-Dual. As to the kind of experiment: IRF Lucia reporter activity, fold change vs agonist alone; higher = enhanced IRF activity. Particulars: agonist: MPLA (TLR4) […]. An outline of the steps: as §1
Experiment [3] deals with RAW-Dual. The experiment in a line: IRF Lucia reporter activity, fold change vs agonist alone; cytotoxicity flag (confluency mask): not cytotoxic; higher = enhanced IRF activity. An outline of the steps:
as §1

Where [4] appears, read: agonist: 3'3'-cGAMP (STING) 10 ug/mL.
[5] abbreviates: library stock concentration (final ~1000-fold dilution): 10 mM, cytotoxicity flag (confluency mask): cytotoxic (confluency <70% of control).
The mark [6] stands for this setting: library stock concentration (final ~1000-fold dilution): 10 mM, cytotoxicity flag (confluency mask): not cytotoxic.

Take `Cn1cncc1C(N)(c1ccc(Cl)cc1)c1ccc2c(c1)c(-c1cccc(Cl)c1)cc(=O)n2C` (stereo unspecified) (library stock concentration (final ~1000-fold dilution): 10 mM): the “IRF Lucia reporter activity” value worked out at 0.374 in the experiment on RAW-Dual [1] (setting [4]) and 0.641 with RAW-Dual [1] (agonist: LPS (TLR4) 0.1 ug/mL).

In the case of `Cn1cncc1C(N)(c1ccc(Cl)cc1)c1ccc2c(c1)c(-c1cccc(Cl)c1)cc(=O)n2C` (stereo unspecified), the “IRF Lucia reporter activity” value with RAW-Dual [2] (setting [5]) turned out to be 0.481.

Consider `COC(=O)NC(C(=O)N1CCCC1c1ncc(-c2ccc3c(c2)OC(c2ccccc2)n2c-3cc3cc(-c4cnc(C5CCCN5C(=O)C(NC(=O)OC)C(C)C)[nH]4)ccc32)[nH]1)C(C)C` (stereo unspecified) (library stock concentration (final ~1000-fold dilution): 10 mM), for which the “IRF Lucia reporter activity” value in the experiment on RAW-Dual [3] (setting [4]) was found to be 1.07; with RAW-Dual [3] (agonist: LPS (TLR4) 0.1 ug/mL), 1.16.

Regarding `COC(=O)NC(C(=O)N1CCCC1C(=O)Nc1ccc(C2CCC(c3ccc(NC(=O)C4CCCN4C(=O)C(NC(=O)OC)C(C)C)cc3)N2c2ccc(C(C)(C)C)cc2)cc1)C(C)C` (stereo unspecified), in the experiment with RAW-Dual [2] (setting [6]), the “IRF Lucia reporter activity” value was 0.973.

As for `COC(=O)NC(C(=O)N1CC2(CC2)CC1c1ncc(-c2ccc3c(c2)C(F)(F)c2cc(-c4ccc5nc(C6C7CCC(C7)N6C(=O)C(NC(=O)OC)C(C)C)[nH]c5c4)ccc2-3)[nH]1)C(C)C` (stereo unspecified), the “IRF Lucia reporter activity” value in the experiment with RAW-Dual [2] (setting [6]) was 0.979.

In the case of `COC(=O)NC(C(=O)N1CCCC1c1ncc(-c2ccc(-c3ccc(-c4cnc(C5CCCN5C(=O)C(NC(=O)OC)C(C)C)[nH]4)cc3)cc2)[nH]1)C(C)C` (stereo unspecified) (library stock concentration (final ~1000-fold dilution): 10 mM), the “IRF Lucia reporter activity” value stood at 1.04 with RAW-Dual [3] (setting [4]) and 4.15 with RAW-Dual [3] (agonist: LPS (TLR4) 0.1 ug/mL).

In the case of `COCC1CC(c2ncc(-c3ccc4c(c3)COc3cc5c(ccc6[nH]c(C7CCC(C)N7C(=O)C(NC(=O)OC)C(C)C)nc65)cc3-4)[nH]2)N(C(=O)C(NC(=O)OC)c2ccccc2)C1` (stereo unspecified), the “IRF Lucia reporter activity” value with RAW-Dual [2] (setting [6]) is 0.857.

`COC(=O)NC(C(=O)N1CCCC1c1ncc(-c2ccc(-c3ccc(-c4cnc(C5CCCN5C(=O)C(NC(=O)OC)C(C)C)[nH]4)cc3)cc2)[nH]1)C(C)C.Cl.Cl` (stereo unspecified): the “IRF Lucia reporter activity” value in the experiment on RAW-Dual [2] (setting [6]) worked out at 5.97.

`COC(=O)NC(C(=O)N1CCCC1C(=O)Nc1ccc(C2CCC(c3ccc(NC(=O)C4CCCN4C(=O)C(NC(=O)OC)C(C)C)cc3)N2c2ccc(C(C)(C)C)cc2)cc1)C(C)C` (stereo unspecified) (library stock concentration (final ~1000-fold dilution): 10 mM): the “IRF Lucia reporter activity” value in the experiment on RAW-Dual [3] (setting [4]) came to 0.995; in the experiment on RAW-Dual [3] (agonist: LPS (TLR4) 0.1 ug/mL) it was 1.21.

As for `COC(=O)NC(C(=O)N1CCCC1c1ncc(-c2ccc(-c3ccc(-c4cnc(C5CCCN5C(=O)C(NC(=O)OC)C(C)C)[nH]4)cc3)cc2)[nH]1)C(C)C.Cl.Cl` (stereo unspecified) (library stock concentration (final ~1000-fold dilution): 10 mM), the “IRF Lucia reporter activity” value with RAW-Dual [3] (setting [4]) is 0.948; in the experiment with RAW-Dual [3] (agonist: LPS (TLR4) 0.1 ug/mL), 7.56.

As to `COC(=O)NC(C(=O)N1CC2(CC2)CC1c1ncc(-c2ccc3c(c2)C(F)(F)c2cc(-c4ccc5nc(C6C7CCC(C7)N6C(=O)C(NC(=O)OC)C(C)C)[nH]c5c4)ccc2-3)[nH]1)C(C)C` (stereo unspecified) (library stock concentration (final ~1000-fold dilution): 10 mM), the “IRF Lucia reporter activity” value with RAW-Dual [3] (setting [4]) came out at 0.913; in the experiment with RAW-Dual [3] (agonist: LPS (TLR4) 0.1 ug/mL), 1.23.

With `COCC1CC(c2ncc(-c3ccc4c(c3)COc3cc5c(ccc6[nH]c(C7CCC(C)N7C(=O)C(NC(=O)OC)C(C)C)nc65)cc3-4)[nH]2)N(C(=O)C(NC(=O)OC)c2ccccc2)C1` (stereo unspecified) (library stock concentration (final ~1000-fold dilution): 10 mM), the “IRF Lucia reporter activity” value with RAW-Dual [3] (setting [4]) was determined as 0.767; in the experiment with RAW-Dual [3] (agonist: LPS (TLR4) 0.1 ug/mL), 0.91.

Turning to `COC(=O)NC(C(=O)N1CCCC1c1ncc(-c2ccc3c(c2)OC(c2ccccc2)n2c-3cc3cc(-c4cnc(C5CCCN5C(=O)C(NC(=O)OC)C(C)C)[nH]4)ccc32)[nH]1)C(C)C` (stereo unspecified), the “IRF Lucia reporter activity” value in the experiment with RAW-Dual [2] (setting [6]) came to 1.01.

Consider `COC(=O)NC(C(=O)N1CCCC1c1ncc(-c2ccc(-c3ccc(-c4cnc(C5CCCN5C(=O)C(NC(=O)OC)C(C)C)[nH]4)cc3)cc2)[nH]1)C(C)C` (stereo unspecified), for which the “IRF Lucia reporter activity” value in the experiment on RAW-Dual [2] (setting [6]) came to 3.26.

Regarding `NC(=O)C(CCC(F)(F)F)N(Cc1ccc(-c2ncon2)cc1F)S(=O)(=O)c1ccc(Cl)cc1` (stereo unspecified) (library stock concentration (final ~1000-fold dilution): 10 mM), the “IRF Lucia reporter activity” value in the experiment on RAW-Dual [3] (setting [4]) was 0.94; with RAW-Dual [3] (agonist: LPS (TLR4) 0.1 ug/mL) it was 1.56.

With `NC(=O)C(CCC(F)(F)F)N(Cc1ccc(-c2ncon2)cc1F)S(=O)(=O)c1ccc(Cl)cc1` (stereo unspecified), the “IRF Lucia reporter activity” value with RAW-Dual [2] (setting [6]) amounted to 1.3.

In the case of `CC1COCCN1c1cc(C2(S(C)(=N)=O)CC2)nc(-c2ccnc3[nH]ccc23)n1` (stereo unspecified) (library stock concentration (final ~1000-fold dilution): 10 mM), the “IRF Lucia reporter activity” value in the experiment on RAW-Dual [3] (setting [4]) is 0.193; with RAW-Dual [3] (agonist: LPS (TLR4) 0.1 ug/mL) it was 1.39.

Regarding `COc1cc(C=CC(=O)OCC[N+](C)(C)C)cc(OC)c1O` (library stock concentration (final ~1000-fold dilution): 10 mM), the “IRF Lucia reporter activity” value in the experiment with RAW-Dual [3] (setting [4]) was 0.894; in the experiment with RAW-Dual [3] (agonist: LPS (TLR4) 0.1 ug/mL), 1.04.

Consider `O=c1nc(N2CCOCC2)oc2c(-c3cccc4c3sc3ccccc34)cccc12` (library stock concentration (final ~1000-fold dilution): 10 mM), for which the “IRF Lucia reporter activity” value came to 0.298 with RAW-Dual [3] (setting [4]) and 1.03 in the experiment with RAW-Dual [3] (agonist: LPS (TLR4) 0.1 ug/mL).

As for `O=c1cc(N2CCOCC2)oc2c(-c3cccc4c3sc3ccccc34)cccc12`, the “IRF Lucia reporter activity” value with RAW-Dual [2] (library stock concentration (final ~1000-fold dilution): 2 mM, cytotoxicity flag (confluency mask): not cytotoxic) worked out at 2.7.

Regarding `O=c1cc(N2CCOCC2)oc2c(-c3ccccc3)cccc12` (library stock concentration (final ~1000-fold dilution): 10 mM), the “IRF Lucia reporter activity” value stood at 0.353 with RAW-Dual [1] (setting [4]) and 0.393 in the experiment on RAW-Dual [1] (agonist: LPS (TLR4) 0.1 ug/mL).

On to `O=c1cc(N2CCOCC2)oc2c(-c3cccc4c3sc3ccccc34)cccc12` (library stock concentration (final ~1000-fold dilution): 2 mM), for which the results for the “IRF Lucia reporter activity” value in the experiment on RAW-Dual [3] (setting [4]) and in the experiment on RAW-Dual [3] (agonist: LPS (TLR4) 0.1 ug/mL) were 0.548 and 7.23, respectively.

Take `O=c1cc(N2CCOCC2)oc2c(-c3ccccc3)cccc12`: the “IRF Lucia reporter activity” value in the experiment with RAW-Dual [2] (setting [5]) was 0.627.
